Reference: PubChem BioAssay AID602364 (National Center for Advancing Translational Sciences (NCATS), 2012)
Inconclusive results are not listed. Where a call stands in place of a potency, no number is given. Active and inactive are the calls of the source. Calls follow the shape of the dose curve; as a rule, active = well fitted inhibition curve with a large enough effect; inconclusive = small, poorly fitted or top-dose-only effect; inactive = flat fitted curve, though single readings scatter.

Biological target: Luciferin 4-monooxygenase (Photinus pyralis) (UniProt P08659)
Assay: FLuc inhibitory activity for the follow-up compounds in a biochemical assay with 1mM ATP
Conditions: purified P. pyralis luciferase, luminescence; series mostly up to 57.5 µM
In short: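 Purified P. pyralis luciferase (10nM) with 10uM D-luciferin (KM) and 1mM ATP in Tris acetate pH 7.5, Mg acetate; 12-point qHTS titration ~60uM–0.3nM; luminescence read by CCD imager.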

Chain of Luciferin 4-monooxygenase (Photinus pyralis) (P08659 whole entry, looked up): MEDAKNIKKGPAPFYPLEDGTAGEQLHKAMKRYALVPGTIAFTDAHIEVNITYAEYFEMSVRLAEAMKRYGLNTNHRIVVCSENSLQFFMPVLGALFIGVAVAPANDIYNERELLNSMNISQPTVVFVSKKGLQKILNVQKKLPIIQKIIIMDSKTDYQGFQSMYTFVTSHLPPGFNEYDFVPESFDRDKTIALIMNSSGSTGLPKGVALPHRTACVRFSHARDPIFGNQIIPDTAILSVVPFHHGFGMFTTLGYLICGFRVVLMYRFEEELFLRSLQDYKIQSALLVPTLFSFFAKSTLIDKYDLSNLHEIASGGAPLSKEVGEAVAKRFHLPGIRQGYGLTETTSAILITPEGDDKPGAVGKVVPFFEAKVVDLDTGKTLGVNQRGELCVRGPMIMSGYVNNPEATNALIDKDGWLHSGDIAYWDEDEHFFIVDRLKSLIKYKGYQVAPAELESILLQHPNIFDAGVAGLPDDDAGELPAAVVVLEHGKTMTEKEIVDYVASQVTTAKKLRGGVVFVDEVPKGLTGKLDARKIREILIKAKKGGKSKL

| SMILES | Potency |
| --- | --- |
| COc1ccc(C(=O)Nc2ccccc2C(=O)N/N=C/c2ccc(O)c(OC)c2)cc1 | 14.6 nM (active) |
| COc1c(C)cccc1C(=O)Nc1ccc(-c2nc3ccccc3s2)c(Cl)c1 | inactive |
| O=C(Nc1ccccc1-c1nc2ccccc2s1)c1ccc(Br)o1 | inactive |
